In PubChem BioAssay (NCATS):
Results filed as inconclusive are left out. The source made the active and inactive calls. Calls come from the whole dose curve; as a rule, active = well fitted curve in the direction sought with a large enough effect; inconclusive = small, poorly fitted or top-dose-only effect, or another doubt; inactive = no such curve, though single readings can be large; an effect the other way counts as inactive or inconclusive. Where a SMILES comes first, the peptide text is derived from it. [ ]: non-standard residue; d: D form. ξ: configuration not given here. ξTyr(βOH) = NC(C(=O)O)C(O)c1ccc(O)cc1

How the values were obtained:
[1] = target: Calcium and integrin-binding protein 1 (Homo sapiens) (UniProt Q99828); assay: Primary qHTS for Identification of Calcium Integrin Binding Protein 1 (CIB1) Competitor (AID 1508620);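 note: GST tagged CIB1 binding a fluorescein labelled alphaIIb integrin peptide tracer; top concentration of the series differs between compounds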
Outline: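 Fluorescence polarization competition: CIB1-GST (1 uM final) preincubated with compound 15 min at room temperature, then FITC-labeled alphaIIb peptide (100 nM final) added for another 15 min. Polarization read at Ex 480/Em 540.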

[2] = Primary qHTS for inhibitors of nuclear receptor binding SET domain protein 2 (NSD2) in an isogenic RCH-ACV NSD2 p.E1099K mutant (9B) (AID 1645876); note: nearly all actives have a fitted effect of over 70% in size
[3] = Primary qHTS for inhibitors of nuclear receptor binding SET domain protein 2 (NSD2) in an RCH-ACV wild type WT cells (2C) (AID 1645877); note: nearly all actives have a fitted effect of over 70% in size
% is set by controls: 0 for no effect and ±100 for the full control effect.

Sequence of Calcium and integrin-binding protein 1 (Homo sapiens) (Q99828 whole entry, looked up): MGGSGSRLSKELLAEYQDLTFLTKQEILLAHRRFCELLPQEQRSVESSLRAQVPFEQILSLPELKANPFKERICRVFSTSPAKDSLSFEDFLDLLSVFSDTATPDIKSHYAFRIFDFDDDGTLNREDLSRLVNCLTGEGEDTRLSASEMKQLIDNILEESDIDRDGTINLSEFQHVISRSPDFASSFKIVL

C/C=C(/C)C(=O)O[C@H]1C[C@]2(C)O[C@@H]2[C@@H](OC(C)=O)[C@@]2(C)CC[C@@](O)(C(C)C)[C@H]12
inactive: Potency [1] | Potency [2] | Potency [3]

O=C(/C=C/c1ccc(O)cc1)O[C@H]1[C@H](OC2CCCCC2O)O[C@H](CO)[C@@H](O)[C@@H]1O (stereo partly drawn)
inactive: Potency [1] | Potency [2] | Potency [3]

C[C@H]1[C@H](C)CC[C@]2(C(=O)O)CC[C@]3(C(=O)O)C(=CCC4[C@@]5(C)CC[C@H](O[C@@H]6O[C@@H](C)[C@H](O)[C@@H](O)[C@H]6O)C(C)(C)C5CC[C@]43C)[C@H]12 (stereo partly drawn)
inactive: Potency [1] | Potency [2] | Potency [3]

CC[C@H](C)[C@H](NC(=O)[C@H](Cc1ccc(O)cc1)NC(=O)[C@@H](N)C(C)C)C(=O)N[C@@H](Cc1cnc[nH]1)C(=O)N1CCC[C@H]1C(=O)N[C@@H](Cc1ccccc1)C(=O)O
inactive: activity change, negative = inhibition [1] 2.56% [at 12.4 µM] | outcome [2] inactive [at 4.96 µM] | activity change, negative = cell killing [3] 2.6% [at 4.96 µM]

CC1CCC2C(C)(C)[C@H](O)CC[C@]2(C)C12Cc1c(O)cc3c(c1O2)CN(C(CCC(=O)O)C(=O)O)C3=O (stereo partly drawn)
inactive: Potency [1] | Potency [2] | Potency [3]

O=C(OC[C@H]1O[C@H](O[C@H]2CO[C@H](CO)[C@@H](O)[C@@H]2O)[C@H](O)[C@@H](O)[C@H]1O)c1ccccc1
inactive: Potency [1] | Potency [2] | Potency [3]

CC1(C)C[C@@H]2[C@H](C1)[C@@]1(C)C[C@]13C(O)OC[C@]3(O)[C@H]2O (stereo partly drawn)
inactive: Potency [1] | Potency [2] | Potency [3]

COCC1OC(OC(C)(C)C2CCC3(C)C=C(C4CCC5C4(C)CC(O)C4OC(C(C)(C)O)CCC45C)CCC3O2)C(NC(C)=O)C(O)C1O (stereo not drawn)
inactive: Potency [1] | Potency [2] | Potency [3]

C=C1CC[C@H]2[C@@](C)(CCC(O)[C@@]2(C)CO)[C@@H]1/C=C/C(=C\C(=O)O)C(=O)O (stereo partly drawn)
inactive: Potency [1] | Potency [2] | Potency [3]

C/C(=C\CCC1(C)C2CC3C(C2)C31C)C(=O)O (stereo not drawn)
inactive: Potency [1] | Potency [2] | Potency [3]

COc1cc(C)c(C(=O)O[C@@H]2[C@H](O)[C@@H](CO)O[C@H]2n2ccc(=O)[nH]c2=O)c(OC)c1
inactive: Potency [1] | Potency [2] | Potency [3]

CC(C)=CCC(O)[C@](C)(O)C1[C@H](O)C[C@@]2(C)C3CC=C4C(C[C@H](O)[C@@H](O[C@@H]5O[C@H](CO)[C@@H](O)[C@H](O)[C@H]5O)C4(C)C)[C@]3(C)C(=O)C[C@]12C (stereo partly drawn)
inactive: Potency [1] | Potency [2] | Potency [3]

CC1=CC(=O)CC(C)(C)C1CO[C@@H]1O[C@H](CO)[C@@H](O)[C@H](O)[C@H]1O (stereo partly drawn)
inactive: Potency [1] | Potency [2] | Potency [3]

CC(C)CC(=O)OC[C@@]1(O)C[C@@]23CC[C@H]4[C@@](C)(CCC[C@@]4(C)C(=O)O)[C@@H]2CC[C@@H]1C3
inactive: Potency [1] | Potency [2] | Potency [3]

COc1c(-c2ccc(O)cc2)cc(OC)c2c1oc1cc(O)c(OC3OC(CO)C(O)C3O)cc12 (stereo not drawn)
inactive: Potency [1] | Potency [2] | Potency [3]

CC(=O)O[C@H]1C[C@@H](O)C(C)(C)C2C[C@@H](OC(C)=O)[C@@]3(C)C4=CCC(C(CO)CC(O)C5OC5(C)C)[C@]4(C)CCC3[C@]21C (stereo partly drawn)
inactive: Potency [1] | Potency [2] | Potency [3]

CC(C)C1NC(=O)CNC(=O)C2CCCN2C(=O)C(Cc2c[nH]c3ccccc23)NC(=O)CNC(=O)C(C(O)c2ccc(O)cc2)NC(=O)CNC1=O (stereo not drawn) (cyclo(G[ξTyr(βOH)]GWPGV); configuration not given here)
inactive: Potency [1] | Potency [2] | Potency [3]

C=CC(C)(O)CC/C=C(\C)C(=O)O[C@@H]1[C@@H](O)[C@H](OC(C)(C=C)CC/C=C(\C)C(=O)O)O[C@H](CO)[C@H]1OC(=O)/C(C)=C/CCC(C)(O)C=C (stereo partly drawn)
inactive: Potency [1] | Potency [2] | Potency [3]

C/C=C/C=C/C=C/C(=O)OC1C=C2C(O)OC(=O)[C@]2(O)[C@@]2(C)CCCC(C)(C)[C@H]12 (stereo partly drawn)
inactive: Potency [1] | Potency [2] | Potency [3]

C[C@@H]1O[C@@H](O[C@H]2[C@H](Oc3cc(O)c(C(=O)CCc4ccc(O)cc4)c(O)c3)O[C@H](CO)[C@@H](O)[C@@H]2O)[C@H](O)[C@H](O)[C@H]1O
inactive: Potency [1] | Potency [2] | Potency [3]

COC(=O)[C@]1(C)CCC[C@@]2(C)C(=O)CC[C@H]3C(=O)C=C(CC[C@@H]21)C3O (stereo partly drawn)
inactive: Potency [1] | Potency [2] | Potency [3]

CC1(C)CC[C@]2(C(=O)OC3OC(CO)C(O)C(O)C3O)CC[C@]3(C)C(=CCC4[C@@]5(C)C[C@@H](O)[C@H](OC6OC(C(=O)O)C(O)C(O)C6O)C(C)(C)C5CC[C@]43C)[C@@H]2C1 (stereo partly drawn)
inactive: Potency [1] | activity change, negative = viability loss [2] -7.32% [at 9.23 µM] | activity change, negative = cell killing [3] -10.4% [at 9.23 µM]

O=C(/C=C/c1ccc(O)c(O)c1)O[C@H]1[C@@H]2C=CO[C@@H](O[C@@H]3O[C@H](CO)[C@@H](O)[C@H](O)[C@H]3O)[C@@H]2[C@@]2(CO)O[C@@H]12
inactive: Potency [1] | Potency [2] | Potency [3]

COC(=O)C1=COC(OC2OC(CO)C(O)C(O)C2O)C2C(C)C(OC(C)=O)C(OC(=O)c3ccccc3)C12 (stereo not drawn)
inactive: Potency [1] | Potency [2] | Potency [3]

C=C(C(=O)O)[C@@H]1CC[C@@]2(C)CCC[C@@](C)(O)[C@@H]2C1
inactive: Potency [1] | Potency [2] | Potency [3]

CCC/C=C1\OC(=O)C2=C1CCC(O)C2O (stereo not drawn)
inactive: Potency [1] | Potency [2] | Potency [3]

C[C@]12CCC[C@](C)(C(=O)O)C1CCC13CC(CO)C(CCC12)C3 (stereo partly drawn)
inactive: Potency [1] | Potency [2] | Potency [3]

C=C1CC[C@@H]2[C@](C)(CO)[C@H](O[C@@H]3O[C@H](CO)[C@@H](O)[C@H](O)[C@H]3O)CC[C@@]2(C)[C@@H]1C/C=C1/C(=O)OC[C@H]1O
inactive: Potency [1] | Potency [2] | Potency [3]

CC(C)C1NC(=O)CNC(=O)C2CCCN2C(=O)C(Cc2c[nH]c3ccccc23)NC(=O)CNC(=O)C(Cc2ccc(O)cc2)NC(=O)CNC1=O (stereo not drawn) (cyclo(GVGYGWP); configuration not given here)
inactive: Potency [1] | Potency [2] | Potency [3]

C[C@@H]1C[C@@H](O)[C@@]2(CO)C(CO)=CCC[C@@H]2[C@@]12C[C@@H](c1ccoc1)OC2=O
inactive: Potency [1] | Potency [2] | Potency [3]

CC(C)CC(=O)NCCn1cc(C(=O)O)c(=O)cc1C(O)c1ccccc1 (stereo not drawn)
inactive: Potency [1] | Potency [2] | Potency [3]

CC1(C)CC[C@]2(C(=O)O)CC[C@]3(C)C(=CCC4[C@@]5(C)C[C@@H](O)[C@H](O)[C@](C)(CO)C5CC[C@]43C)[C@@H]2[C@@H]1O (stereo partly drawn)
inactive: Potency [1] | Potency [2] | Potency [3]

COc1cc(O)c2c(c1Cl)CC(C)OC2=O (stereo not drawn)
inactive: Potency [1] | Potency [2] | Potency [3]

COC(=O)c1ccccc1O[C@@H]1O[C@H](CO[C@@H]2OC[C@@H](O)[C@H](O)[C@H]2O)[C@@H](O)[C@H](O)[C@H]1O
inactive: Potency [1] | Potency [2] | Potency [3]

COc1ccc(/C=C/C(=O)N2CCCC2)cc1
inactive: Potency [1] | Potency [2] | Potency [3]

CC(=O)OC1C(O)/C(C)=C\C2C(OC(=O)c3ccccc3)C(C)CC2(OC(C)=O)C(OC(C)=O)C(C)/C=C/C(C)(C)C1OC(C)=O (stereo not drawn)
inactive: Potency [1] | Potency [2] | Potency [3]

CN(C)CC(c1ccc(O)cc1)C1(O)CCCCC1 (stereo not drawn)
inactive: Potency [1] | Potency [2] | Potency [3]

C=CC1(C)CC2CCC3C(C)(C(=O)O)CCCC3(C)C2=CC1=O (stereo not drawn)
inactive: Potency [1] | Potency [2] | Potency [3]

CC(C)=C1CC2[C@](C)(CC[C@@H](OC(=O)C3(C)OC3C)[C@@]2(C)O)CC1=O (stereo partly drawn)
inactive: Potency [1] | Potency [2] | Potency [3]

CC(C)=CCC[C@](C)(O[C@@H]1O[C@H](CO)[C@@H](O)[C@H](O)[C@H]1O)[C@H]1CC[C@]2(C)[C@@H]1[C@H](O)CC1[C@@]3(C)CC[C@H](O)C(C)(C)C3[C@@H](O[C@@H]3O[C@H](CO)[C@@H](O)[C@H](O)[C@H]3O[C@@H]3O[C@@H](C)[C@H](O)[C@@H](O)[C@H]3O)C[C@]12C (stereo partly drawn)
inactive: Potency [1] | activity change, negative = viability loss [2] -2.5% [at 9.23 µM] | activity change, negative = cell killing [3] -9.19% [at 9.23 µM]

CC1=COC(OC2OC(CO)C(O)C(O)C2O)C2C(CO)CC(OC(=O)/C=C/c3ccc(O)cc3)C12 (stereo not drawn)
inactive: Potency [1] | Potency [2] | Potency [3]

CC1(O)CC(O)C2C(C(=O)O)=COC(OC3OC(CO)C(O)C(O)C3OC(=O)/C=C/c3ccc(O)cc3)C21 (stereo not drawn)
inactive: Potency [1] | Potency [2] | Potency [3]

CC(=O)OC[C@]12[C@H](OC(C)=O)[C@H](OC(=O)c3ccccc3)[C@@H]3[C@@H](OC(C)=O)[C@]1(OC3(C)C)[C@H](C)C[C@H](OC(=O)c1ccccc1)[C@@H]2OC(=O)c1ccccc1
inactive: Potency [1] | Potency [2] | Potency [3]

CC(=O)OC1CC(C(C)(C)O)OC2CCC3(C)OC4=C(C(=O)C=C5C(C)C(OC(C)=O)C6(C)C(C)OC546)C(O)C3C12C (stereo not drawn)
inactive: Potency [1] | Potency [2] | Potency [3]

C[C@@H]1O[C@@H](O[C@H]2[C@H](O)[C@@H](O[C@@H]3O[C@H](CO)[C@H](O)[C@H](O)[C@H]3O)[C@H](O[C@H]3CC[C@@]4(C)C(CC[C@]5(C)C4CC=C4[C@@H]6CC(C)(C)CC[C@]6(C(=O)O[C@@H]6O[C@H](CO)[C@@H](O)[C@H](O)[C@H]6O)CC[C@]45C)C3(C)C)O[C@@H]2C(=O)O)[C@H](O)[C@H](O)[C@H]1O (stereo partly drawn)
inactive: Potency [1] | activity change, negative = viability loss [2] 0.405% [at 9.23 µM] | outcome [3] inactive [at 9.23 µM]

CC1(C)CC[C@]2(C(=O)O[C@@H]3O[C@H](CO)[C@@H](O)[C@H](O)[C@H]3O)CC[C@]3(C)C(=CCC4[C@@]5(C)C[C@H](O)[C@H](O[C@@H]6OC[C@@H](O)[C@H](O)[C@H]6O)[C@@](C)(CO)C5CC[C@]43C)C2C1 (stereo partly drawn)
inactive: Potency [1] | activity change, negative = viability loss [2] 1.45% [at 9.23 µM] | activity change, negative = cell killing [3] 2.07% [at 9.23 µM]
